# Columns and labels:
# Assay in all cases: DAPPL (digital affinity profiling via proximity ligation, sequencing); 10 mM Tris-HCl pH 7.5, 50 mM NaCl, 1 mM DTT, 4% glycerol, room temperature, 30 min; GST-TFs on glutathione beads, 16-mer random dsDNA library, 0.1% formaldehyde crosslink after washing; high values mean tight binding
# [1] = target: T1, FLI1 (Homo sapiens, UniProt Q01543 1-452); conditions: protein: recombinant; tags: N-terminal GST; dsDNA, one strand shown
# T1 sequence: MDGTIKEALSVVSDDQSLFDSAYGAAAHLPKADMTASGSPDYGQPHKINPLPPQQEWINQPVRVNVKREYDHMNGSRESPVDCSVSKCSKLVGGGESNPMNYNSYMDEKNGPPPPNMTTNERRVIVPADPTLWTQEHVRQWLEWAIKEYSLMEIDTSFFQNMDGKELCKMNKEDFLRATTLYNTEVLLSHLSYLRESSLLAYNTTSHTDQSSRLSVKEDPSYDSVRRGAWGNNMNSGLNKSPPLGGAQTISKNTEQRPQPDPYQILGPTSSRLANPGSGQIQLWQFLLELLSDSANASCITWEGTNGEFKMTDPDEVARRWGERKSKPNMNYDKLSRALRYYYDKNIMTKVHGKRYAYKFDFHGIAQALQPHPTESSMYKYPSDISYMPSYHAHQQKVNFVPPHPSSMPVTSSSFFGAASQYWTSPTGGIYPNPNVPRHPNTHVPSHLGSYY
# Method in brief: (§1)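 The binding signal reported is, for every hexamer, its read frequency for a factor over its read frequency for the tag-only sample. Reads came from pools of yeast-expressed, GST-fused human transcription factors on glutathione beads, barcoded with DNA and mixed with that sample, which were incubated with 200 nmole of a random double-stranded 16-mer DNA library in Tris/NaCl/DTT/glycerol buffer at room temperature for 30 min. After washing, the pools were crosslinked with 0.1% formaldehyde, proximity-ligated with BsaI/T4 ligase for 1 h at 37 °C, PCR-amplified and sequenced on an Illumina NextSeq500.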
# [2] = target: T2, ELK1 (Homo sapiens, UniProt P19419 1-428); conditions: protein: recombinant; tags: N-terminal GST; dsDNA, one strand shown
# T2 sequence: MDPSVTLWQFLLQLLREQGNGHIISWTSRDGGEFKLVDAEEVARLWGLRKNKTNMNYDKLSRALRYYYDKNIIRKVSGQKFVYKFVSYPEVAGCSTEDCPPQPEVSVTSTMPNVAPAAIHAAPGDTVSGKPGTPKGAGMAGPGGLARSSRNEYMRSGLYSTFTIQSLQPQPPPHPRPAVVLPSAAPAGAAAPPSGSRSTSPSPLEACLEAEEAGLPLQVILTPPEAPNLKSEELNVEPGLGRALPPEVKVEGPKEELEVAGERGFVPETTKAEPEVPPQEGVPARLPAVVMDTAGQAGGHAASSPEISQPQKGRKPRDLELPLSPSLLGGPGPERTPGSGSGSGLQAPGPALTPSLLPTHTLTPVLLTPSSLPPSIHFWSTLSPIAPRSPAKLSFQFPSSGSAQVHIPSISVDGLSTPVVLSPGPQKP
# Method in brief: as §1
# [3] = target: T3, GABPA (Homo sapiens, UniProt Q06546 1-454); conditions: protein: recombinant; tags: N-terminal GST; dsDNA, one strand shown
# T3 sequence: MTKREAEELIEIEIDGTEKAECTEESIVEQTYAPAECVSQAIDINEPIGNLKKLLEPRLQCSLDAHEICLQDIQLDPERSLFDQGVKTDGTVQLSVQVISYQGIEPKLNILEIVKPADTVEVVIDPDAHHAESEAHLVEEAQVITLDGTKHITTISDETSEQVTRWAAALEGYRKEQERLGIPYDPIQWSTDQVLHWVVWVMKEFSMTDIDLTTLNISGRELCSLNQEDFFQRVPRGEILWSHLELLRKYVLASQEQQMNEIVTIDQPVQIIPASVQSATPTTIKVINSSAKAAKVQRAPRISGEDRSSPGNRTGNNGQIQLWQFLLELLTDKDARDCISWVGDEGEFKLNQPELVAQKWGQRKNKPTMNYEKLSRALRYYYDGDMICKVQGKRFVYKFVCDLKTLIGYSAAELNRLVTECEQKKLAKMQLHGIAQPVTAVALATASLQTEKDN
# Method in brief: as §1
# [4] = target: T4, ERG (Homo sapiens, UniProt P11308 1-479); conditions: protein: recombinant; tags: N-terminal GST; dsDNA, one strand shown
# T4 sequence: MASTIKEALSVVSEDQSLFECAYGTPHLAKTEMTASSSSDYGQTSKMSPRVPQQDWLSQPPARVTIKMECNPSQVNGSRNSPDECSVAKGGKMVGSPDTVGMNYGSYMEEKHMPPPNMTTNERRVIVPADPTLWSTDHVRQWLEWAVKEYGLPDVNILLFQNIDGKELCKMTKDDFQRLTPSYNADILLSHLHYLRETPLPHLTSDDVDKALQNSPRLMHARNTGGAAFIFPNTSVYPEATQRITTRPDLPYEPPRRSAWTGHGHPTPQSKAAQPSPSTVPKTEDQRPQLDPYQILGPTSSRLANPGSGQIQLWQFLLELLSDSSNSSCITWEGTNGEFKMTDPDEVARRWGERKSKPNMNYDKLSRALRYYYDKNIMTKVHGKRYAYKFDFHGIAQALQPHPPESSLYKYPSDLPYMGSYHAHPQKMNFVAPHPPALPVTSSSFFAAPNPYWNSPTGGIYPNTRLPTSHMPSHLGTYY
# Method in brief: as §1
# [5] = target: ELF1 (Homo sapiens, UniProt P32519 1-619); conditions: protein: recombinant; tags: N-terminal GST; dsDNA, one strand shown
# Chain of ELF1 (P32519 whole entry): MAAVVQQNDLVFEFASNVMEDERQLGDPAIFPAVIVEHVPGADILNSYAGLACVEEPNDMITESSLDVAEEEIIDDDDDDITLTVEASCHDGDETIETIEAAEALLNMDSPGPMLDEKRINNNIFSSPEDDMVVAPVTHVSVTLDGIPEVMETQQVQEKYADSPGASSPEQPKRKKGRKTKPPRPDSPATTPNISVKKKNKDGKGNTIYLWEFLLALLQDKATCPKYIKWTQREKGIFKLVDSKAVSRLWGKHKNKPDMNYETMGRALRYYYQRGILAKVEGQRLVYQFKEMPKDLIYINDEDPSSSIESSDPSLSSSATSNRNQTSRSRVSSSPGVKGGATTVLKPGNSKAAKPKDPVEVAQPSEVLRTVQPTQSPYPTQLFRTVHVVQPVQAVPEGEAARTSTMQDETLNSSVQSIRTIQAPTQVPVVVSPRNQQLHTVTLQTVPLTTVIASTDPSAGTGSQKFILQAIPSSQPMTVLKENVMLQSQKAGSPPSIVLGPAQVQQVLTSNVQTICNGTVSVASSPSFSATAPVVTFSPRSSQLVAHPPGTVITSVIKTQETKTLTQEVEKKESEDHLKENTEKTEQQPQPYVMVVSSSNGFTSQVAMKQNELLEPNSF
# Method in brief: as §1
# [6] = target: T5, EHF (Homo sapiens, UniProt Q9NZC4 1-300); conditions: protein: recombinant; tags: N-terminal GST; dsDNA, one strand shown
# T5 sequence: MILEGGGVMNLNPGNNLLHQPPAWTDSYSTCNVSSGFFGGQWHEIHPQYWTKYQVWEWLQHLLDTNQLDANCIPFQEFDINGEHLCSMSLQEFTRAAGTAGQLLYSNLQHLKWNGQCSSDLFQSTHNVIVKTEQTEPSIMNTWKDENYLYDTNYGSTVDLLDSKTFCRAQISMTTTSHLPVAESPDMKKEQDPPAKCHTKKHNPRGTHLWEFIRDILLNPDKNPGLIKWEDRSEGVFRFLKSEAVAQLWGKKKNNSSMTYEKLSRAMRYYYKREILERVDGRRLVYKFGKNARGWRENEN
# Method in brief: as §1
# [7] = target: SPI1 (Homo sapiens, UniProt P17947 1-270); conditions: protein: recombinant; tags: N-terminal GST; dsDNA, one strand shown
# Method in brief: as §1
# [8] = target: SPIB (Homo sapiens, UniProt Q01892 1-262); conditions: protein: recombinant; tags: N-terminal GST; dsDNA, one strand shown
# Chain of SPIB (Q01892 whole entry): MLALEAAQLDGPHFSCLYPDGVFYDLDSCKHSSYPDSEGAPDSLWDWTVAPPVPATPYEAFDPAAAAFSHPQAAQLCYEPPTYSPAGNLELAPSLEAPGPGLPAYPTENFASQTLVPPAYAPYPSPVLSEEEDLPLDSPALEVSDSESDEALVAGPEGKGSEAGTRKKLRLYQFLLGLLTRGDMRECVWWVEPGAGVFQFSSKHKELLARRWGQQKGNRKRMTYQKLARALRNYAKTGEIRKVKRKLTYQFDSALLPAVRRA
# Method in brief: as §1
# [9] = target: T6, ELK3 (Homo sapiens, UniProt P41970 1-407); conditions: protein: recombinant; tags: N-terminal GST; dsDNA, one strand shown
# T6 sequence: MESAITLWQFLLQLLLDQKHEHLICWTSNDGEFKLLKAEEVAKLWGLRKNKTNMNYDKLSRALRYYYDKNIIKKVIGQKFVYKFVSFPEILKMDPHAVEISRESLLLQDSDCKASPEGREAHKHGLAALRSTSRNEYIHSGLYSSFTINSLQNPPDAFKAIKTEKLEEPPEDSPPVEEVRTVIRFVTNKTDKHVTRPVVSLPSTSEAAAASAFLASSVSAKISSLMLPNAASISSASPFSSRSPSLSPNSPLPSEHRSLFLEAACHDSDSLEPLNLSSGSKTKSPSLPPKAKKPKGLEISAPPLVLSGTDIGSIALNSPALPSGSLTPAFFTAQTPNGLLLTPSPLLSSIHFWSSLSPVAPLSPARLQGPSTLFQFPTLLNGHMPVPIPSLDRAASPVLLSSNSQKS
# Method in brief: as §1
# [10] = target: T7, FEV (Homo sapiens, UniProt Q99581 1-238); conditions: protein: recombinant; tags: N-terminal GST; dsDNA, one strand shown
# T7 sequence: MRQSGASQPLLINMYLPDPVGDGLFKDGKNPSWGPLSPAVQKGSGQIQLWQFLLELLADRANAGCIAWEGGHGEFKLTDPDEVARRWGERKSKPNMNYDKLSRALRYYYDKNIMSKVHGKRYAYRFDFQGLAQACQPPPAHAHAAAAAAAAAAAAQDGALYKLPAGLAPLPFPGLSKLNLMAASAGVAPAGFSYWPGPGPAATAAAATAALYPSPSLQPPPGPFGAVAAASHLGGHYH
# Method in brief: as §1
# [11] = target: ETV5 (Homo sapiens, UniProt P41161 1-510); conditions: protein: recombinant; tags: N-terminal GST; dsDNA, one strand shown
# Chain of ETV5 (P41161 whole entry): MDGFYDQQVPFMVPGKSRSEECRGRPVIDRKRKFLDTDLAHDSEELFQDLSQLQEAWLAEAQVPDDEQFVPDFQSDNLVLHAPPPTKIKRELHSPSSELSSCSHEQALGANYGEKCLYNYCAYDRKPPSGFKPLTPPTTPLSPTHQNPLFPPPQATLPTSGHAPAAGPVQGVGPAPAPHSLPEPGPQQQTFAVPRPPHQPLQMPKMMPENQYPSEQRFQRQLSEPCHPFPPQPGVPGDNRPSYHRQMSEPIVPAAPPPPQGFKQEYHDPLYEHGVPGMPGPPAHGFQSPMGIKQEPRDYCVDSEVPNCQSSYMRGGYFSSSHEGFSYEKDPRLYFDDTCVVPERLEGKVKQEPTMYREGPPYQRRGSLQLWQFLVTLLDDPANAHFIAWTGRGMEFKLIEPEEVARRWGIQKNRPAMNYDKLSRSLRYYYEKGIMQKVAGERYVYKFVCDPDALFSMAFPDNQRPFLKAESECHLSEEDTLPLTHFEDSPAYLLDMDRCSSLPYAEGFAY
# Method in brief: as §1
# [12] = target: HSF1 (Homo sapiens, UniProt Q00613 1-529); conditions: protein: recombinant; tags: N-terminal GST; chain copies: 3; dsDNA, one strand shown
# Chain of HSF1 (Q00613 whole entry): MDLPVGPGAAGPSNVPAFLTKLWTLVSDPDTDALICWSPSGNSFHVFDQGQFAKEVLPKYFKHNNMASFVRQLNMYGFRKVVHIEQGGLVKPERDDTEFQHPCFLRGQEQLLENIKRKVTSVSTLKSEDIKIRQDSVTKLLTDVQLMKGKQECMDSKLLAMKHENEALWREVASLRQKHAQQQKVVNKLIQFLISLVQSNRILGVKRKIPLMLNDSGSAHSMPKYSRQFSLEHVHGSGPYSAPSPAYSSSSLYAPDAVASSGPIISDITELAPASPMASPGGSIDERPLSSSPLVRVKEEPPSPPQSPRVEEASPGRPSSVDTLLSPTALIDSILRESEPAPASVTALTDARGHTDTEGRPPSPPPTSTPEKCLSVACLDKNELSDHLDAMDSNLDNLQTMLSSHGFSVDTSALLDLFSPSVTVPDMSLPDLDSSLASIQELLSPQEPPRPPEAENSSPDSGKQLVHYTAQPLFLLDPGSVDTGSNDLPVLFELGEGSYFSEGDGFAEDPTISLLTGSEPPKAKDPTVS
# Method in brief: as §1
# [13] = target: T8, SPIC (Homo sapiens, UniProt Q8N5J4 1-248); conditions: protein: recombinant; tags: N-terminal GST; dsDNA, one strand shown
# T8 sequence: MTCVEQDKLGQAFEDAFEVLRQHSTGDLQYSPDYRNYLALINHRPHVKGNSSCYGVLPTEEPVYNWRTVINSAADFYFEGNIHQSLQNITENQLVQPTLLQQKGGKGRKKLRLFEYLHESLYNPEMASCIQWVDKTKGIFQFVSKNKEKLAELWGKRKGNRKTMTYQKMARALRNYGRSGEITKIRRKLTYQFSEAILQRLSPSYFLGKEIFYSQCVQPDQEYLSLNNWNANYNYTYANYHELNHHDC
# Method in brief: as §1
# [14] = target: ELF4 (Homo sapiens, UniProt Q99607 1-663); conditions: protein: recombinant; tags: N-terminal GST; dsDNA, one strand shown
# Chain of ELF4 (Q99607 whole entry): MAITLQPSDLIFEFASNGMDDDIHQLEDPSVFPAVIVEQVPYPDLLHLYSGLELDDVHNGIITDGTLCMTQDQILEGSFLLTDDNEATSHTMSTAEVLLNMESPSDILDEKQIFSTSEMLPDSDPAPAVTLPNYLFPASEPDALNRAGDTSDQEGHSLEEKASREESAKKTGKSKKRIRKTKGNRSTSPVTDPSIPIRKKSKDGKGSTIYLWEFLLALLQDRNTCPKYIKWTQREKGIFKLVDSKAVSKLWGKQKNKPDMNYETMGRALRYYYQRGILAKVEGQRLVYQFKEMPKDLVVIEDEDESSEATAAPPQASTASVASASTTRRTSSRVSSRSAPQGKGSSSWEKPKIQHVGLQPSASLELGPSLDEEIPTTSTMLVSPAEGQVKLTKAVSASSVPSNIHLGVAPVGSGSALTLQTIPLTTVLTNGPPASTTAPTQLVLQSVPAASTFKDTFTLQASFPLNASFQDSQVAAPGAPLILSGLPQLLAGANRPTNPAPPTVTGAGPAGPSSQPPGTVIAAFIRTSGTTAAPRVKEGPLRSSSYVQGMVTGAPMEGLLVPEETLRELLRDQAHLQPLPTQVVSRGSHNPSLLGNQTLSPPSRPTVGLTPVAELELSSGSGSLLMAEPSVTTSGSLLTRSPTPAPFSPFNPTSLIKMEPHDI
# Method in brief: as §1
# [15] = target: T9, ELK4 (Homo sapiens, UniProt P28324-2 1-405); conditions: protein: recombinant; tags: N-terminal GST; dsDNA, one strand shown
# T9 sequence: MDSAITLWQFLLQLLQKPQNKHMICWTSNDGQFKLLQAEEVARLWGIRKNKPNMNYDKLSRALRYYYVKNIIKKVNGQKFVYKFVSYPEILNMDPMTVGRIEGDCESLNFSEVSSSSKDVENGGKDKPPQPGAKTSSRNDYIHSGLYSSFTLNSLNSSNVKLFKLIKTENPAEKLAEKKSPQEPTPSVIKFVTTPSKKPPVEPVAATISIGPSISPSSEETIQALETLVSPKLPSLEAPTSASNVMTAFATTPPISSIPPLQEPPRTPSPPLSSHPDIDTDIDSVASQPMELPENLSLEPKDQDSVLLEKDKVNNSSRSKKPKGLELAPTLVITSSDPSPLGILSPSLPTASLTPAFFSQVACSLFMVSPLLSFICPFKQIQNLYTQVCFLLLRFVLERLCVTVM
# Method in brief: as §1
# [16] = target: T10, ETV2 (Homo sapiens, UniProt O00321 1-342); conditions: protein: recombinant; tags: N-terminal GST; dsDNA, one strand shown
# T10 sequence: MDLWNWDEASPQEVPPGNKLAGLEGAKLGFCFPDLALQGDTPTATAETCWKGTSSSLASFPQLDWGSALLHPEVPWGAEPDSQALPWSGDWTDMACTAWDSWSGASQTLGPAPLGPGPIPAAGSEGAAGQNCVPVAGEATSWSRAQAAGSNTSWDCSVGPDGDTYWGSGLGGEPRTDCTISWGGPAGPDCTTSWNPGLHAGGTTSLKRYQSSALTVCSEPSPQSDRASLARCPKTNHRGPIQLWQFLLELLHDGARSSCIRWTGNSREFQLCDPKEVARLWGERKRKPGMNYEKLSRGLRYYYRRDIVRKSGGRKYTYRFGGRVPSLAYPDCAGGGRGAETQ
# Method in brief: as §1
# [17] = target: T11, ELF3 (Homo sapiens, UniProt P78545 1-371); conditions: protein: recombinant; tags: N-terminal GST; dsDNA, one strand shown
# T11 sequence: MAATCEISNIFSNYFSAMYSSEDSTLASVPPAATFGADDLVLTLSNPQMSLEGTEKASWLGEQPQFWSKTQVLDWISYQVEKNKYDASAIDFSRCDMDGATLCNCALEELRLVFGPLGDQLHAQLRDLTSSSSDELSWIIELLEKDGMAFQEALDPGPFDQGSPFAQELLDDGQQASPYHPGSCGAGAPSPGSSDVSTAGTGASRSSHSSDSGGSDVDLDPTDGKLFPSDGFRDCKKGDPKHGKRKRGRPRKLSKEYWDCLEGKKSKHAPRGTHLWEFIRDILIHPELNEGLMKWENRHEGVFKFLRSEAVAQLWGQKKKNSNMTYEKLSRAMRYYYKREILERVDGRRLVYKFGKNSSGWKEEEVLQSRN
# Method in brief: as §1
# [18] = target: ETV1 (Homo sapiens, UniProt P50549 1-477); conditions: protein: recombinant; tags: N-terminal GST; dsDNA, one strand shown
# Chain of ETV1 (P50549 whole entry): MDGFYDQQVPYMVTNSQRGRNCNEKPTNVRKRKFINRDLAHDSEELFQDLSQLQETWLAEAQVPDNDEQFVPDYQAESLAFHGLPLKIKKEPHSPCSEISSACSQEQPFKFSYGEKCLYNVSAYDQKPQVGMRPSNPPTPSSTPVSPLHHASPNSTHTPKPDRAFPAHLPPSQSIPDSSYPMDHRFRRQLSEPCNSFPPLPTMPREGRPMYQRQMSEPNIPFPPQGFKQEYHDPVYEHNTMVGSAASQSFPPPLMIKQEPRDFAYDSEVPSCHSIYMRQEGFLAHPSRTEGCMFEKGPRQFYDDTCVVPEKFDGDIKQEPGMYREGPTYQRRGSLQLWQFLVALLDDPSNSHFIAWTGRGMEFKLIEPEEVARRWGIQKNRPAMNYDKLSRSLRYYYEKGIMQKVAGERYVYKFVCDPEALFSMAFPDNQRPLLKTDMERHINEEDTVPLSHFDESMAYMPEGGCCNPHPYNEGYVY
# Method in brief: as §1
sequence,measurement,setting,value
ACGTAC,binding signal,[1],"1.24 fold enrichment (6-mer frequency, TF over GST control)"
same,binding signal,[2],"1.16 fold enrichment (6-mer frequency, TF over GST control)"
same,binding signal,[3],"1.13 fold enrichment (6-mer frequency, TF over GST control)"
same,binding signal,[4],"1.08 fold enrichment (6-mer frequency, TF over GST control)"
same,binding signal,[5],"1.16 fold enrichment (6-mer frequency, TF over GST control)"
same,binding signal,[6],"1.15 fold enrichment (6-mer frequency, TF over GST control)"
same,binding signal,[7],"1.18 fold enrichment (6-mer frequency, TF over GST control)"
same,binding signal,[8],"1.11 fold enrichment (6-mer frequency, TF over GST control)"
same,binding signal,[9],"1.19 fold enrichment (6-mer frequency, TF over GST control)"
same,binding signal,[10],"1.17 fold enrichment (6-mer frequency, TF over GST control)"
same,binding signal,[11],"1.21 fold enrichment (6-mer frequency, TF over GST control)"
same,binding signal,[12],"1.04 fold enrichment (6-mer frequency, TF over GST control)"
same,binding signal,[13],"1.18 fold enrichment (6-mer frequency, TF over GST control)"
same,binding signal,[14],"1.23 fold enrichment (6-mer frequency, TF over GST control)"
same,binding signal,[15],"1.24 fold enrichment (6-mer frequency, TF over GST control)"
same,binding signal,[16],"1.32 fold enrichment (6-mer frequency, TF over GST control)"
same,binding signal,[17],"1.25 fold enrichment (6-mer frequency, TF over GST control)"
same,binding signal,[18],"1.18 fold enrichment (6-mer frequency, TF over GST control)"

# — article PMC7862700, “An all-to-all approach to the identification of sequence-specific readers for epigenetic DNA modifications on cytosine”
